What all share (experiment): HT-SELEX; 20 mM HEPES pH 7, 140 mM KCl, 5 mM NaCl, 1 mM K2HPO4, 2 mM MgSO4, 100 uM EGTA, ZnSO4, 0.1% Tween20; room temperature, 1 h; high values mean tight binding
Settings in all cases: protein: ivt; tags: eGFP (N-terminal); dsDNA, one strand shown

One assay deals with ZNF721 full-length (Homo sapiens, UniProt Q8TF20-2 1-923). Summed up:
(§1)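 A tagged transcription factor, either full-length or its DNA-binding-domain fragment, was made in HEK293 lysate or cell-free extract, immobilised on beads and incubated with a randomized 40-base DNA library for 1 h at room temperature in HEPES/KCl low-stringency buffer containing Tween20. Washed beads were heat-eluted, and the bound DNA was PCR-amplified over successive cycles and Illumina-sequenced at ~3 million 60 bp reads per sample. The binding signal is the relative k-mer count in selected reads, where a higher value means tighter binding.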

In the next assay the target is ZNF721 DBD1 (Homo sapiens, UniProt Q8TF20-2 29-461). Summed up:
as §1

The next assay deals with ZNF721 DBD2 (Homo sapiens, UniProt Q8TF20-2 395-923). An outline of the steps: as §1
Chain of ZNF721 DBD2 (Q8TF20 383-911): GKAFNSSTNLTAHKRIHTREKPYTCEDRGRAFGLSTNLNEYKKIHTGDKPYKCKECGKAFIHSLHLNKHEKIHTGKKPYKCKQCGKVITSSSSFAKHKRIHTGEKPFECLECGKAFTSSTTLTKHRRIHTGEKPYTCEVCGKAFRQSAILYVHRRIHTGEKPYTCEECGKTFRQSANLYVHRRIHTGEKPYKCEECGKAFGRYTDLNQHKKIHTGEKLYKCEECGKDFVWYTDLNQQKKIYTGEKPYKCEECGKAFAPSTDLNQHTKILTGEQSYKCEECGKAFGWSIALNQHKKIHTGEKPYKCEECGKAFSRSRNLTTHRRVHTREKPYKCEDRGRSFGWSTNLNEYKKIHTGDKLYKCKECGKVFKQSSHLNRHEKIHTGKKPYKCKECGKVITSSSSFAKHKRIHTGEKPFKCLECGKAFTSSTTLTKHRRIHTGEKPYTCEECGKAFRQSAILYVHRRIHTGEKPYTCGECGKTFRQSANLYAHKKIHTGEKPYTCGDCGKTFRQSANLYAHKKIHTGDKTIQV

Chain of ZNF721 DBD1 (Q8TF20 17-449): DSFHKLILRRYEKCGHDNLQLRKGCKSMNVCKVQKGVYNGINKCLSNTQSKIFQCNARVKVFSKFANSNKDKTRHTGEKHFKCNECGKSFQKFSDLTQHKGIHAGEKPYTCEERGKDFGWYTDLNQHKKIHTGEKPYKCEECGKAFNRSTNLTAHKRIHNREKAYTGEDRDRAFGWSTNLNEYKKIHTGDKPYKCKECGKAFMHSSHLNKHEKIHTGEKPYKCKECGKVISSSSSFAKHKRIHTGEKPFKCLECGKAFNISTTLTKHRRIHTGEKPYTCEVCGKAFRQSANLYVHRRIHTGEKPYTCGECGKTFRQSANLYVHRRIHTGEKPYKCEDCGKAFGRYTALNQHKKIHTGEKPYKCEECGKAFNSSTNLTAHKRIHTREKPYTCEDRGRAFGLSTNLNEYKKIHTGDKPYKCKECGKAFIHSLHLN
Chain of ZNF721 full-length (Q8TF20 other isoform, or with tags, fused parts or gaps): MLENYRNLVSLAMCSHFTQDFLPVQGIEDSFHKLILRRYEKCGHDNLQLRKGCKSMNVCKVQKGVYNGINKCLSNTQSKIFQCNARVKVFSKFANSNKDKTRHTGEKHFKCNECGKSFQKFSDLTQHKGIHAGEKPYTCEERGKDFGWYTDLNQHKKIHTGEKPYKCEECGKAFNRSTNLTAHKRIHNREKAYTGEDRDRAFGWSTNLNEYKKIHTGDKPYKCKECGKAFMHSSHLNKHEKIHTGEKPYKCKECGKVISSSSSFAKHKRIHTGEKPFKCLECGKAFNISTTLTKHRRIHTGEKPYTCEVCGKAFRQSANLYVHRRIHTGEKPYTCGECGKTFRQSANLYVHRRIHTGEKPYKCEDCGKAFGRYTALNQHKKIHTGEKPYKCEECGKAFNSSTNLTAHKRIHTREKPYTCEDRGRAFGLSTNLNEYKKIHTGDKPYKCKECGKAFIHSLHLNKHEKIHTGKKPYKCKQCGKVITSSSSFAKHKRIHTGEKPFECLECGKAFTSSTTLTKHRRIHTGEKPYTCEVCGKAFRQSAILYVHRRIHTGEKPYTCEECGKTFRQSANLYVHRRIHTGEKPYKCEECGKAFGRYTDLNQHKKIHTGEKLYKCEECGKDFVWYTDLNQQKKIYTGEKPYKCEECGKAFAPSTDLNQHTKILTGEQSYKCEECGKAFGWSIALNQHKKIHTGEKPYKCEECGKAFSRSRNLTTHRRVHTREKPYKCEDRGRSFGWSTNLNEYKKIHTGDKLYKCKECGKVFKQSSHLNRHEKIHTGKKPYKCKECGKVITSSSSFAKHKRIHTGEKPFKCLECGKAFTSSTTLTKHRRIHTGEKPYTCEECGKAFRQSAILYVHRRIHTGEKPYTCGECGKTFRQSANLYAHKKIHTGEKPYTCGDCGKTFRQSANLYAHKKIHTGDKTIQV

As to AAAAAGCTAT, the binding signal with ZNF721 full-length is 0.425 relative 10-mer count; with ZNF721 DBD1 it was 0.225 relative 10-mer count; with ZNF721 DBD2, 0.00192 relative 10-mer count.
CCATCCACCC: the binding signal was determined as 0.109 relative 10-mer count with ZNF721 full-length, 0.00578 relative 10-mer count with ZNF721 DBD1 and 0.00467 relative 10-mer count with ZNF721 DBD2.
As to ACCCCCCAAC, the binding signal is 0.103 relative 10-mer count with ZNF721 full-length, 0.00321 relative 10-mer count in the assay with ZNF721 DBD1 and 0.00407 relative 10-mer count in the assay with ZNF721 DBD2.
For CCCACCATCC, the binding signal in the assay with ZNF721 full-length is 0.152 relative 10-mer count; with ZNF721 DBD1 it was 0.00647 relative 10-mer count; in the assay with ZNF721 DBD2, 0.00527 relative 10-mer count.
For the sequence CCCGCCACCC, the binding signal in the assay with ZNF721 full-length came out at 0.304 relative 10-mer count; with ZNF721 DBD1, 0.0125 relative 10-mer count; with ZNF721 DBD2, 0.00252 relative 10-mer count.
Turning to CCCACCCCTC, the binding signal stood at 0.188 relative 10-mer count with ZNF721 full-length, 0.01 relative 10-mer count with ZNF721 DBD1 and 0.00527 relative 10-mer count with ZNF721 DBD2.
On to CAGCCCCACC, for which the results for the binding signal in the assay with ZNF721 full-length, with ZNF721 DBD1 and with ZNF721 DBD2 were 0.116 relative 10-mer count, 0.00349 relative 10-mer count and 0.0291 relative 10-mer count, respectively.
Regarding CCCCTCACCC, the figures for the binding signal in the assay with ZNF721 full-length, with ZNF721 DBD1 and with ZNF721 DBD2 were 0.187 relative 10-mer count, 0.00711 relative 10-mer count and 0.00503 relative 10-mer count, respectively.
For ACCACCCCCA, the binding signal was 0.142 relative 10-mer count in the assay with ZNF721 full-length, 0.00505 relative 10-mer count in the assay with ZNF721 DBD1 and 0.00204 relative 10-mer count in the assay with ZNF721 DBD2.
Turning to CCACCCCCCA, the binding signal in the assay with ZNF721 full-length was determined as 0.272 relative 10-mer count; with ZNF721 DBD1, 0.0103 relative 10-mer count; in the assay with ZNF721 DBD2, 0.00443 relative 10-mer count.
With GTATGAAGCA, the binding signal in the assay with ZNF721 full-length was 0.171 relative 10-mer count; in the assay with ZNF721 DBD1, 0.261 relative 10-mer count; with ZNF721 DBD2, 0.00132 relative 10-mer count.
As for CCCGCCCACC, the binding signal is 0.259 relative 10-mer count with ZNF721 full-length, 0.0105 relative 10-mer count with ZNF721 DBD1 and 0.0024 relative 10-mer count with ZNF721 DBD2.
Take CTCCCCCCAC: the binding signal worked out at 0.148 relative 10-mer count in the assay with ZNF721 full-length, 0.00794 relative 10-mer count in the assay with ZNF721 DBD1 and 0.00419 relative 10-mer count with ZNF721 DBD2.
On the same counts, the results for AAAAAAGCAC are 0.158 relative 10-mer count, 0.0181 relative 10-mer count and 0.0367 relative 10-mer count.
Consider CCCCCGCTCC, for which the binding signal in the assay with ZNF721 full-length came to 0.103 relative 10-mer count; in the assay with ZNF721 DBD1, 0.0033 relative 10-mer count; with ZNF721 DBD2, 0.00144 relative 10-mer count.
Take CCACCGCCCA: the binding signal in the assay with ZNF721 full-length is 0.131 relative 10-mer count; with ZNF721 DBD1, 0.00477 relative 10-mer count; with ZNF721 DBD2, 0.00575 relative 10-mer count.
With AGGGGGTGGG, the results for the binding signal with ZNF721 full-length, in the assay with ZNF721 DBD1 and with ZNF721 DBD2 were 0.201 relative 10-mer count, 0.0107 relative 10-mer count and 0.00467 relative 10-mer count, respectively.
As to AAAACAGTAT, the binding signal turned out to be 0.105 relative 10-mer count in the assay with ZNF721 full-length, 0.00124 relative 10-mer count with ZNF721 DBD1 and 0.155 relative 10-mer count in the assay with ZNF721 DBD2.
In the case of CCACCCTCCA, the binding signal with ZNF721 full-length was 0.123 relative 10-mer count; in the assay with ZNF721 DBD1, 0.00587 relative 10-mer count; in the assay with ZNF721 DBD2, 0.00815 relative 10-mer count.
Turning to CCCCCACGCC, the binding signal with ZNF721 full-length is 0.181 relative 10-mer count; in the assay with ZNF721 DBD1 it was 0.00688 relative 10-mer count; with ZNF721 DBD2, 0.00419 relative 10-mer count.
Regarding CCCACACCAC, the binding signal in the assay with ZNF721 full-length amounted to 0.137 relative 10-mer count; in the assay with ZNF721 DBD1 it was 0.00541 relative 10-mer count; with ZNF721 DBD2, 0.00503 relative 10-mer count.
As for CCCTCCCCGC, the binding signal was 0.139 relative 10-mer count with ZNF721 full-length, 0.00555 relative 10-mer count with ZNF721 DBD1 and 0.00995 relative 10-mer count in the assay with ZNF721 DBD2.
Turning to CCACACCCCA, the figures for the binding signal in the assay with ZNF721 full-length, with ZNF721 DBD1 and with ZNF721 DBD2 were 0.124 relative 10-mer count, 0.00472 relative 10-mer count and 0.00503 relative 10-mer count, respectively.
As to CCCCCCGCCG, the binding signal is 0.104 relative 10-mer count with ZNF721 full-length, 0.00303 relative 10-mer count with ZNF721 DBD1 and 0.0024 relative 10-mer count in the assay with ZNF721 DBD2.
For the sequence ACCCCACCCT, the binding signal amounted to 0.104 relative 10-mer count with ZNF721 full-length, 0.005 relative 10-mer count with ZNF721 DBD1 and 0.00372 relative 10-mer count in the assay with ZNF721 DBD2.
For CCGTCCACCC the same measures were 0.103 relative 10-mer count, 0.00472 relative 10-mer count and 0.0036 relative 10-mer count.
Turning to CCACCCCTAC, the binding signal with ZNF721 full-length worked out at 0.112 relative 10-mer count; in the assay with ZNF721 DBD1, 0.00449 relative 10-mer count; with ZNF721 DBD2 it was 0.0036 relative 10-mer count.
For the sequence CCACCGACCC, the values for the binding signal in the assay with ZNF721 full-length, in the assay with ZNF721 DBD1 and with ZNF721 DBD2 were 0.107 relative 10-mer count, 0.00482 relative 10-mer count and 0.0036 relative 10-mer count, respectively.
Take AAAAGCTGCC: the binding signal is 0.103 relative 10-mer count with ZNF721 full-length, 0.0372 relative 10-mer count with ZNF721 DBD1 and 0.00108 relative 10-mer count in the assay with ZNF721 DBD2.
On the same counts, the results for AAGAAAAAAG are 0.166 relative 10-mer count, 0.0407 relative 10-mer count and 0.0319 relative 10-mer count.
Turning to GGGGTGGGCA, the results for the binding signal in the assay with ZNF721 full-length, with ZNF721 DBD1 and with ZNF721 DBD2 were 0.11 relative 10-mer count, 0.00381 relative 10-mer count and 0.00395 relative 10-mer count, respectively.
CCACAAAAAA: the binding signal with ZNF721 full-length is 0.125 relative 10-mer count; with ZNF721 DBD1, 0.00615 relative 10-mer count; with ZNF721 DBD2 it was 0.0663 relative 10-mer count.
For CCACCACACC the same measures were 0.148 relative 10-mer count, 0.00537 relative 10-mer count and 0.00587 relative 10-mer count.
For CCCACCACCC the same measures were 0.562 relative 10-mer count, 0.0272 relative 10-mer count and 0.00635 relative 10-mer count.
As for CCCTCCACCC, the figures for the binding signal in the assay with ZNF721 full-length, with ZNF721 DBD1 and in the assay with ZNF721 DBD2 were 0.321 relative 10-mer count, 0.0139 relative 10-mer count and 0.00731 relative 10-mer count, respectively.
Regarding CCCCCCCACA, the binding signal with ZNF721 full-length came out at 0.124 relative 10-mer count; with ZNF721 DBD1 it was 0.00491 relative 10-mer count; with ZNF721 DBD2 it was 0.00743 relative 10-mer count.
For CTCCCTCCCC the same measures were 0.143 relative 10-mer count, 0.00927 relative 10-mer count and 0.00312 relative 10-mer count.
